Assay outcomes from PubChem BioAssay.
The list is not random: actives were taken first. Their share in the collection is about 8%.
SARS PLpro yeast: SARS-CoV PLP inhibition in yeast; 0.19% of 330,000 active; S. cerevisiae expressing SARS-CoV PLpro, growth rescue; Potency, µM (doses to about 32.9 µM), without a hit: at the top dose activity, positive = growth rescue, actives largely listed as activators; calls by dose curve; further: potency means the concentration at half of the fitted maximal effect; 0% is about no effect; nearly all actives have a fitted effect of over 55% in size
FMDV antiviral: foot and mouth disease virus antiviral activity; FMDV antiviral cell-based qHTS; Potency, µM (doses to about 57.9 µM), for inactives: at the top dose activity change, negative = inhibition, most hits filed as inhibitors; 1.2% of 410,000 active; calls by dose curve; tested in HEK293T cells; further: read-out not given here; potency means the concentration at half of the fitted maximal effect; on the % scale 0 is the no-effect control and ±100 the full control effect; nearly all actives have a fitted effect of over 45% in size
HCMV antiviral: human cytomegalovirus inhibition; activity change, negative = inhibition, % at 57.5 µM; 4.5% of 410,000 active; HFF cells, HCMV-luciferase reporter, 72 h; stronger effect = lower value; in the data active means activity change below about -60%; inconclusive means no clear call, values can overlap the other calls; inactive means above about -39%; further: on the % scale 0 is the no-effect control and ±100 the full control effect
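Compounds were evaluated in HFFs infected with an HCMV luciferase reporter virus (MOI 1 PFU/cell). Luciferase in lysates collected 72 h post infection served as the replication measure.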
HCV inh: HCV inhibition | Huh7.5.1 HCVcc-Cre infection, luciferase reporter, 44 h | Potency, µM (highest dose often 41.8 µM), without a hit: top-dose activity change, negative = inhibition, actives largely listed as inhibitors | 3.4% of 340,000 active; active means well fitted inhibition curve with a large enough effect; inconclusive means small, poorly fitted or top-dose-only effect, or another doubt; inactive means no such curve, though single readings can be large or run the other way; further: potency means the concentration at half of the fitted maximal effect; on the % scale 0 is the no-effect control and ±100 the full control effect
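Reporter virus HCVcc-Cre (~0.5 moi) infects cells exposed to compound; seeding density 1,000 cells/well with 4 h settling beforehand. Luminescence, 15 sec read, taken 44 h post-infection following a 15 min RT substrate incubation.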
Marburg entry inh: blocks Marburg virus binding to or entry into cells | AID 540276 | 1.8% of 300,000 active | Marburg virus pseudotyped entry inhibition, cell reporter | Potency, µM (top dose mostly 37.8 µM), for the others: at the highest dose activity change, negative = inhibition, actives largely listed as inhibitors; calls by dose curve; tested in HEK293 cells; further: potency means the concentration at half of the fitted maximal effect; on the % scale 0 is the no-effect control and ±100 the full control effect
Lassa entry inh: blocks Lassa virus binding to or entry into cells | Lassa virus pseudotype entry inhibition, cell reporter | Potency, µM (series often up to 37.9 µM), inactives show top-dose activity change, negative = inhibition, usual class: inhibitors | 1.2% of 300,000 active; calls by dose curve; tested in HEK293 cells; further: potency means the concentration at half of the fitted maximal effect; on the % scale 0 is the no-effect control and ±100 the full control effect; nearly all actives have a fitted effect of over 50% in size
* = called active by the depositor; ? = inconclusive; . = no result given; [ ] = remark or other dose.

SMILES	SARS PLpro yeast	FMDV antiviral	HCMV antiviral	HCV inh	Marburg entry inh	Lassa entry inh
Cc1c(-c2cccc(Cl)c2)nc2ccccc2c1C(=O)OC/C(O)=C(\C#N)c1nc2ccccc2[nH]1	1.2%	-25.4%	-81.8*	8.91µM*	?	3.8%
CCN1CCN(CC(=O)Nc2ccc(S(=O)(=O)N3C(C)CCCC3C)cc2)CC1 (stereo not given)	-3.1%	4.5%	-99.4*	16.5%	1.6%[46.1 µM]	8.9%
COc1ccc(C)cc1NC1(c2ccccc2)C(=O)c2ccccc2C1=O	.	-0.3%	2.7	.	.	3.9%[46.1 µM]
Cc1ccc(CSC2=Nc3ccccc3C3=NC(=O)CN23)cc1	-0.1%	-11.0%	?	7.94µM*	?	?
Cc1ccc(CSC2=Nc3ccccc3C3=NC(CC(=O)NC4CCCCC4)C(=O)N23)cc1 (stereo not given)	.	6.2%	-13.3	.	.	-5.4%[46.1 µM]
Cc1ccc(C(=O)C2C(=O)C3CCC2C3)cc1 (stereo not given)	.	.	-73.3*	.	.	.
CC(=O)c1ccc(N2C(=O)C3C(C2=O)C(C(=O)c2ccc(Cl)cc2)N2CCCC32)cc1 (stereo not given)	-5.9%	?	26.6	-16.6%	?	-1.3%
OCc1ccnc2c(O)cccc12	12.7%	-12.0%	1.9	?	?	4.11µM*
Cc1nc(-c2ccc(F)cc2)c(CC(=O)Nc2ccc(C)c(S(=O)(=O)N3CCOCC3)c2)s1	0.4%	?	.	7.94µM*	5.01µM*	?
CC1CN(CC(O)COc2ccc(C(C)C)cc2)CC(C)O1 (stereo not given)	-9.6%	-17.9%	28.1	?	23.2%	-5.1%
CC(=O)Nc1cccc(Oc2cc(C#N)c(C#N)cc2N2CCCCCC2)c1	-10.1%	?	-86.9*	?	?	-21.1%
CCCOc1ccc(C(F)(F)F)cc1NC(=O)CCc1c(C)noc1C	0.3%	-20.6%	0.0	7.08µM*	.	.
COc1ccc2c(-c3ccc(S(N)(=O)=O)cc3)c(-c3ccc(S(C)(=O)=O)cc3)sc2c1	-2.8%	-4.7%	-26.9	25.1µM*	.	.
C/C=C(/C)C(=O)O[C@H]1C(C)=C2C([C@@H]1OC(=O)CCCCCCC)[C@@](C)(OC(C)=O)C[C@@H](OC(=O)CCC)[C@@]1(O)[C@H]2OC(=O)[C@@]1(C)O (stereo not given in full)	.	.	.	.	0.708µM*	.
Cc1ccc(C)c2c(N)c3c(nc12)CCCCC3 (tested in a mixture with another compound)	0.1%	-25.1%	-70.4*	?	-0.5%[46.1 µM]	-1.7%
CCCc1ccc(-c2ccc(/C=C/C(=O)O)cc2)nc1	-13.3%	0.0%	?	5.5%	0.231µM*	0.461µM*
O=C(NCc1ccccc1)C1=C[C@H](C2CCCCC2)C[C@H](OCc2ccc(CO)cc2)O1	0.6%	-3.9%	-83.6*	13.9%	.	.
CC(C)(C)c1ccc(O[C@@H]2[C@H](O)CO[C@H]2/C=C/C#Cc2ccccc2)cc1	.	.	.	.	-9.0%[14.2 µM]	.
Cc1nc2cc(NC(=O)[C@@H]3C[C@@H](Sc4ccccn4)CN3Cc3ccccc3F)ccc2s1	.	10.2%	.	.	.	.
C[C@H](N[C@@H](C)CCc1ccccc1)[C@H](O)c1ccc(O)cc1	.	.	.	.	-44.4%	.
CN(C(=S)NC(=O)Cc1ccccc1)c1ccccc1	-0.3%	44.1%	-66.6*	9.7%	8.4%[46.1 µM]	-36.3%
COc1cccc(N/N=C/c2cccc(Br)c2O)c1	-2.3%	23.0%	0.0	?	11.2µM*	0.1%
C/C(=N\NC(=O)c1ccc(C)cc1)c1c(C)[nH]n(-c2ccccc2)c1=O	?	17.4%	-92.5*	1.7%	.	.
Cc1ccc(-c2cn(-c3ccccc3)c3[n+]2CCCS3)cc1	2.0%	10µM*	-92.6*	?	?	?
CCN(CC)c1ccc(/C=N/NC(=O)c2ccco2)cc1	-4.4%	-37.2%	26.5	?	7.31µM*	4.47µM*
SMILES	SARS PLpro yeast	FMDV antiviral	HCMV antiviral	HCV inh	Marburg entry inh	Lassa entry inh
Cc1cccc(OCC(=O)N2CCN(c3nnc(-c4ccccc4)c4ccccc34)CC2)c1	-1.7%	?	-31.8	?	.	.
c1coc(CNc2nc(N3CCCCC3)nc3ccccc23)c1	-4.6%	-5.8%	?	?	?	?
O=C(CNC(=S)NC(=O)c1ccccc1Br)c1ccccc1	2.3%	1.4%	13.8	16.8%	-17.7%[46.1 µM]	9.2%
O=C(/C(=C/c1ccccc1)n1cncn1)c1ccc(Cl)cc1Cl	-79.0%	-21.2%	26.6	18.5%	-4.6%	14.2%
O=C(NC1CCCC1)c1ccc2c(=O)n(Cc3ccccc3)c(SCc3ccccc3F)nc2c1	.	-4.0%	-28.1	.	.	-9.5%[46.1 µM]
CCN1CCN(c2cc(C)c3cc(NC(=O)CCC(=O)Nc4ccc(OC)c(OC)c4)ccc3n2)CC1	1.6%	-15.3%	19.6	-19.5%	.	.
Cc1cc(N2CCCC2)nc(-c2ccccc2O)n1	1.0%	12.9%	-101.9*	3.16µM*	-0.3%	5.6%
c1ccc(CCc2ccccc2-c2nc(-c3cccnc3)no2)cc1	-33.2%	?	-21.7	7.08µM*	?	-13.9%
Cc1ccc(/C(=C\CN2CCCC2)c2ccccn2)cc1	-2.1%	-18.0%	24.3	-10.6%	11.2µM*	?
CCOC(=O)/C=C/[C@H](CCCCOCc1ccccc1)NC(=O)C(F)(F)F	.	.	8.7	.	.	.
Cc1cc(NC(=O)CSc2nc(=O)n3cc(Cl)ccc3n2)no1	-1.1%	2.0%	-97.5*	6.7%	1.4%[46.1 µM]	-2.4%
O=C(CCC(=O)N1CC2CCCN2c2ccccc21)NCc1ccccc1 (stereo not given)	.	-6.4%	-3.3	.	.	7.1%[46.1 µM]
Cc1c(Cl)ccc2sc(N3CCN(C(=O)c4ccco4)CC3)nc12	.	3.4%	43.5	.	.	4.8%[46.1 µM]
C#CCOc1ccc(C2C3=C(COC3=O)Nc3cc4c(cc32)OCO4)cc1OC (stereo not given)	-1.7%	-12.4%	-82.3*	-17.0%	?	?
COc1ccccc1CCNC(=O)C(=O)NCC(c1ccco1)S(=O)(=O)c1ccccc1 (stereo not given)	.	-28.1%	-32.1	.	.	-14.6%[46.1 µM]
N#C/C(=C(/O)COC(=O)c1ccc(O)cc1)c1nc2ccccc2[nH]1	-0.7%	2.0%	-1.5	9.4%	.	.
O=C(O)c1cccc(NC(=S)NC(=O)c2ccc3ccccc3c2)c1	2.1%	14.1µM*	39.2	13.9%	?	0.794µM*
COc1cc(NC(=O)CSc2cc(=O)n(C)c3ccccc23)cc(OC)c1OC	.	-25.0%	16.3	.	?	12.5%[46.1 µM]
Cc1cc(C(=O)Cn2nnc3ccccc3c2=O)c(C)n1Cc1cccs1	18.0%	-12.7%	5.8	-22.8%	?	?
CS(=O)(=O)CC[C@@H](C(=O)NCCc1ccccc1)N1Cc2ccccc2C1=O	.	7.8%	-1.5	.	-4.2%[46.1 µM]	-1.5%[46.1 µM]
Cc1cccc(NC(=O)c2ccc(C3SCC(=O)N3CCc3ccccc3)cc2)c1C (stereo not given)	-0.2%	?	-72.1*	?	?	?
N=c1c2c(n(Cc3ccc(Cl)cc3Cl)c3c1CCC3)CCCC2	-3.3%	-1.0%	.	10µM*	?	3.98µM*
N#Cc1ccc(Sc2nc3ccccc3[nH]2)cc1C#N	5.5%	-23.8%	-76.9*	-5.0%	?	-25.5%
